Experiments:
Experiment in all cases: PBM binding z-score (relative to random genomic background probes); higher = stronger binding; sequences stand for … in GC…GCGATTGACAGCGTAGAATGAAGG
[1] = tested on: RARb homodimer (NR concentration 270 nM)
How it was run: (§1)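 For binding z-scores, the reference was random background probes on custom Agilent 4×180K protein-binding microarrays. These arrays were incubated 1 h with ligand-free nuclear receptor dimers in PBS pH 7.4, 2% milk, 0.02% Triton X-100, 1 mM DTT, 0.2 mg/mL BSA and 0.4 mg/ml salmon testes DNA. Fluorescence was scanned after antibody detection of each partner (one per run) and regression-normalized.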

[2] = tested on: RARg:RXRa (NR concentration 270 nM, RXRa partner concentration 90 nM)
How it was run: as §1

[3] = tested on: RARg homodimer (NR concentration 270 nM)
How it was run: as §1

[4] = tested on: RXRa DBDmut IVT, anti-RXR (DBD mutation: RXRa K156A/R161A, NR concentration 90 nM)
How it was run: as §1

[5] = tested on: RXRa homodimer (NR concentration 180 nM)
How it was run: as §1

[6] = tested on: THRa:RXRa (NR concentration 90 nM, RXRa partner concentration 90 nM)
How it was run: as §1

[7] = tested on: THRa homodimer (NR concentration 90 nM)
How it was run: as §1

[8] = tested on: VDR homodimer (NR concentration 270 nM)
How it was run: as §1

Sequence | PBM binding z-score [1] | PBM binding z-score [2] | PBM binding z-score [3] | PBM binding z-score [4] | PBM binding z-score [5] | PBM binding z-score [6] | PBM binding z-score [7] | PBM binding z-score [8]
CAAACTAGGTCACAGAGGTCAATGTCCGTGCGTA | 5.68 | 6.89 | 7.2 | 3.06 | 6.85 | 4.66 | 2.96 | 6.33
CCTAGTTGGTCAGGGTCACACACGCTATAGGTAC | 3.88 | 4.11 | 3.38 | 1.6 | 4.93 | 3.63 | 2.49 | 2.69
CAGCCTAGGTCAGGGCCAGTATTGGAGGAACGTT | 2.67 | 2.91 | 3.91 | -0.14 | 1.62 | 2 | 0.259 | -0.444
TGAATGGGGTTAAAGATCAGGGAACGTGGCGTCG | 1.49 | 3.19 | 1.53 | 1.95 | 6 | 2.88 | 1.23 | 1.58
ACTAGCAGGCCAAGTTTGGGTAACTCAAACAAAG | -0.346 | -0.166 | 0.104 | -0.417 | -0.603 | 0.525 | -0.513 | -0.292
TCGAGTAGGTTCCCAATGGGGCATTCAGCTTTCT | -0.191 | -0.766 | -0.954 | 0.269 | -0.493 | -0.435 | -0.628 | -1.15
CCTAGCAGGCCAGGGTCAGTCAAGCATTTCGCTT | 2.16 | 2.07 | 1.85 | -0.296 | 1.65 | 1.75 | 0.116 | 0.172
TCCATTAGTTGAAGGGCAACCGACGAGTCCGTTT | 1.47 | 0.679 | 0.586 | 1.9 | 1.05 | 0.553 | 0.351 | 1.57
AGAACGAGGGCCCGCTGAGTTGATAGCAGAGTAG | -1.16 | -0.775 | -0.722 | -0.659 | -0.399 | -1.6 | -0.89 | -0.586
ATCTCTAGGTAAGACTCAATTCAGTGAAGAACGC | 0.0312 | 0.0724 | 0.455 | 0.244 | 0.0675 | 0.381 | 0.522 | 0.603
CGTCCAAGATCATAGGAGGTCAGTGAAGACAGAT | 3.26 | 2.22 | 2.22 | 0.36 | 2.03 | 3.98 | 0.538 | 1.21
GCTACTGGGGCAAAGCAGGTTACCATAAGGTTGG | 1.16 | 0.343 | 0.791 | 0.0265 | 0.261 | 2.75 | 0.258 | -0.451
AGAATGAAGTTACCAAAGATCAGGGAAACGCTTG | -0.995 | 0.125 | 0.206 | -0.628 | 0.402 | -0.228 | -1.02 | -0.257
CTCGACAGGTCGTGCTCAGGTGAGTATACCAAAC | 1.11 | 2.21 | 1.33 | 0.53 | 1.3 | 3.08 | 0.709 | 0.293
GGTACGAGGGCATTCGAGTTGATAGCATGGCGAT | 0.849 | 1.06 | 1.61 | 3.01 | 0.971 | 3.28 | -0.337 | 3.68
TATACAGGGTCACAGGCCAGAGTACGAATGTCGA | 3.83 | 5.96 | 5.41 | 2.61 | 6.79 | 3.92 | 1.94 | 2.51
CCTTAAGGGTCACTCCAGGTTATAGCATCGGAGT | 4.32 | 5.98 | 6.35 | 3.27 | 6.02 | 5.09 | 0.592 | 2.55
ATCTCTAGGTAAGACTCAGTTCCGTGAAGAACGC | 0.119 | -0.049 | -0.0446 | 0.432 | -0.116 | 0.287 | 0.766 | 0.435
ATCTCTAGGTAAAAGTTTAGTGAATCCCGAGGAT | 0.137 | 0.438 | 0.614 | -0.116 | 0.318 | 0.379 | 0.343 | 0.554
GCTATTAGTTGAAAGGGCAAGCGAATGATTCTCG | 1.71 | 1.06 | 1.04 | 0.747 | 1.06 | 0.545 | -0.289 | 0.401
TCGAGTAGGTTACCAATGGGGCATTCACCTTTCT | 1.29 | 1.38 | 0.58 | 0.49 | 0.913 | 0.504 | -0.317 | -0.574
CCGACTGGTGCAGAAAGGTTACCATACCATCCGG | 1.73 | 1.16 | 0.812 | -0.6 | 1.61 | 0.935 | -0.35 | -0.229
TTACCAAGGTGAAGGTCGTTGTTCCCTCTGTAGA | 2.09 | 1.36 | 1.24 | 0.33 | 1.49 | 2.4 | 1.18 | 1.11
TCTGGTAGATCAAAGGTTAAGAAAGCCGAAGCCT | 1.4 | 1.89 | 0.73 | 0.747 | 3.05 | 1.33 | -0.327 | 0.151
TCCTGTAGATCAAAGGTTAAGAAAGCCGAAGCCT | 1.39 | 1.89 | 0.87 | 0.61 | 3.17 | 1.24 | -0.54 | -0.182
GCTCGGAGGACGAGGTCAGAGCTTTGTCCGTAGA | 2.89 | 3.06 | 2.84 | 0.606 | 3.19 | 3.09 | 1.51 | 1.26

Sequence | PBM binding z-score [1] | PBM binding z-score [2] | PBM binding z-score [3] | PBM binding z-score [4] | PBM binding z-score [5] | PBM binding z-score [6] | PBM binding z-score [7] | PBM binding z-score [8]
CGAACTAGGGCATTGACAGGACAGTGAATAGTAA | 0.812 | 1.07 | 1.13 | 0.467 | 0.388 | 0.559 | -0.0936 | 0.137
ACTCGGAGGACAAAGGTCTGAGCTACGCCAGTGA | 0.62 | 0.869 | 0.954 | 0.352 | 0.0538 | 0.538 | -0.424 | -0.296
TCTTTTAGTTGATTAGGGCAACCGAAACAGCGGA | 1.02 | 1.27 | 1.12 | 1.2 | 0.836 | 1.07 | 0.745 | 0.435
GGAACGAGGGCAAGTGGATAGCAGAGTTTGATGG | 1.59 | 1.62 | 2.03 | 1.93 | 0.87 | 1.1 | -0.000164 | 1.39
AGAACGTGGGCAATGAGTTGATAGCACGGGTGGC | -0.41 | -0.369 | -0.147 | -0.174 | 0.0338 | -0.628 | -0.889 | 0.376
TCTCGGAGGACACGAAAGGTCCGAGCTCGACATC | 0.997 | 0.805 | 1.35 | 0.605 | 0.384 | 1.62 | 0.526 | 0.0895
ACTAGTTGGGCAGCTGAGGTCACACACAATTCGG | 3.83 | 3.56 | 3.17 | 1.21 | 3.56 | 4.63 | 4.73 | 2.9
CCGAGTAGGTTATGGGGCATTCGGGCAACGGTGA | 1.46 | 0.533 | 0.653 | -0.483 | 0.797 | 0.415 | 0.172 | -0.175
TCTATCAGGCCAGAGGGTCACTCAAGAGGTACGG | 2.89 | 2.92 | 2.44 | 0.811 | 2.56 | 2.29 | 0.348 | 1.16
ATATGTAGGTTATCGGGTCACTCAGTTTGCGCAT | 3.37 | 3.31 | 3.06 | 1.56 | 3.33 | 3.59 | 3.18 | 2.36
AGCCAAAGTTCAGGACGAGGTAACGTAAAGCACG | 3.29 | 4.54 | 4.18 | 2.63 | 3.05 | 3.87 | 1.74 | 1.79
CGAACTAGGTCAAGAACAGTGAATCTCCGCACGC | 2.48 | 3.31 | 4 | 1.65 | 2.36 | 2.33 | 0.755 | 0.197
AACTCTAGGTAAAAGTTCAGTGAATCCCGAGGAT | 2.27 | 1.77 | 1.69 | 0.858 | 1.76 | 1.22 | 0.014 | 1.4
CCTTACGGGTCACGAGGTTATACCACGACGAGCG | 3.83 | 6.22 | 5.35 | 1.77 | 7.21 | 3.84 | 1.13 | 2.24
CCAGACACGTGAAAGGTAACTCAGTCTGGTACGC | -0.128 | -0.098 | 0.0725 | 0.166 | 0.263 | 0.166 | -0.268 | -0.17
ATCGAAAGCTCGTGAGGTGAGTATACAGAAAGGC | -0.145 | -0.029 | 0.239 | -0.842 | -0.0851 | 1.52 | 0.723 | -0.704
TGAATGAGGTTATAAGATCAGGGACCGTTGCAAA | 0.518 | 1.43 | 0.648 | 0.574 | 1.83 | 1.75 | 0.103 | 0.401
ATCGAAAGGTCGAGGAGAGTATAGAGAAAGGGAA | 2.25 | 4.13 | 3.86 | 0.539 | 4.21 | 1.94 | -0.151 | 0.103
CCTAATGGGCCATTCAGAGGTCATTGATCATATG | 4.03 | 4.62 | 2.88 | 1.45 | 4 | 3.16 | 1.19 | 3.03
CAAACTAGGTCAAGGTAAAAGTCGGTTTGTGCCA | 3.47 | 3.84 | 5.09 | 1.52 | 2.93 | 3.03 | 1.49 | 0.742
CCTGCTAAGTCAATGGTCAGCTAAAGCAGCTCGC | 0.12 | -0.277 | -0.302 | 0.497 | -0.263 | -0.402 | -0.724 | -0.804
CCTACTGGGCCACGCAAGGTCATTGATTCAGTGA | 3.66 | 3.09 | 2.61 | 0.396 | 2.62 | 4.54 | 2.64 | 2.93
CCGACTGGGGCAAGGTTAACATAACGCACAGCCA | 1.47 | 1.3 | 1.3 | -0.45 | 1.38 | 1.37 | -0.033 | 0.172
GGAACGAGAGCAAAGTTGATAGCATCTGTCGACG | -0.806 | -0.113 | -0.0315 | -0.36 | 0.334 | -0.711 | -1.35 | -0.396
ACAGACAAGTGAGTGAAGGTAACTCAGCTGGACG | -0.464 | -0.0696 | 0.0663 | -0.283 | -0.0064 | -0.0405 | -0.435 | -0.445
GCTAGTTGGTCAGTTAAAGGTCACACACCGGTCG | 5.09 | 5.56 | 4.82 | 0.773 | 5.12 | 3.53 | 2.36 | 2.33
